Screening results (PubChem)
Sfp PPTase inh: inhibitors of Bacillus subtilis Sfp phosphopantetheinyl transferase. Biochemical Sfp PPTase activity, qHTS. Q9F4F7. actives 3.5% (n = 310,000). Potency, µM, without a hit: largest response in the series, negative = inhibition, most hits filed as inhibitors;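 note: the enzyme is Sfp with the accession as filed and its product quenches rhodamine fluorescence; 0% = enzyme reaction without inhibitor and -100% = no enzyme wells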
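Sfp 15 nM + cpd, 15 min RT; start w/ rhodamine-CoA 5 uM, BHQ-2-YbbR 12.5 uM (final); 50 mM Hepes pH 7.6, 10 mM MgCl2, 0.01% NP-40, 0.01% BSA; read 525/598 nm at 0 and 30 min.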
JMJD2A Tudor inh: inhibitors of human JMJD2A Tudor domain; AlphaScreen JMJD2A-Tudor / H3K4me3 peptide binding; Potency, µM (doses to about 114 µM), for inactives: at the top dose activity change, negative = inhibition, hits mostly inhibitors; actives 4.4% (n = 390,000); O75164; note: % is set by controls: 0 for no effect and ±100 for the full control effect; nearly all actives have a fitted effect of over 50% in size
G9a inh: inhibitors of human histone lysine methyltransferase G9a. actives 8.8% (n = 350,000). Potency, µM (titrated, usually from 102 µM), for inactives: top-dose activity, negative = inhibition, usual class: inhibitors. G9a H3K9 monomethylation, AlphaScreen, 2 h. AID 504332. Q96KQ7; note: % is set by controls: 0 for no effect and ±100 for the full control effect; nearly all actives have a fitted effect of over 75% in size
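Step 1: enzyme (final 20 nM) with compound, 15 min RT. Step 2: substrate peptide 500 nM and SAM 20 uM, 2 h RT. Step 3: anti-H3K9me1 antibody and AlphaScreen beads, 10 min, then plate read.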
BAZ2B inh: inhibitors of human BAZ2B bromodomain. Q9UIF8. AlphaScreen BAZ2B-H3K14Ac peptide displacement. Potency, µM (series often up to 114 µM), without a hit: at the highest dose activity change, negative = inhibition, most hits filed as inhibitors. actives 4.4% (n = 360,000); note: % is set by controls: 0 for no effect and ±100 for the full control effect; nearly all actives have a fitted effect of over 60% in size
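AlphaScreen luminescence quantifies BAZ2B engagement of H3K14Ac peptide; the protein and biotinylated peptide are both at 50 nM final, buffer PBS pH 7.4 with 0.01% Tween-20, all steps at room temperature.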
12-LOX inh: blocks human arachidonate 12S-lipoxygenase; P18054; purified 12hLO, xylenol orange hydroperoxide absorbance; Potency, µM (doses to about 108 µM), for inactives: at the top dose activity change, negative = inhibition, most hits filed as inhibitors; actives 1.1% (n = 580,000); AID 1671190; note: % is set by controls: 0 for no effect and ±100 for the full control effect
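Purified human 12hLO (150 nM final) in 25 mM Hepes, 0.01% Triton X-100, pH 7.0 was preincubated 15 min at room temperature with compound. Then 40 uM arachidonic acid was added, 30 min. Hydroperoxide was read by Fe-XO absorbance ratio 573/405 nm.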
HP1b chromo inh: inhibitors of HP1-beta chromodomain binding to methylated histone tails. Potency, µM (doses to about 114 µM), without a hit: top-dose activity change, negative = inhibition, actives largely listed as inhibitors. AlphaScreen HP1-beta / biotin-H3K9me3 peptide binding. actives 0.56% (n = 390,000); note: nearly all actives have a fitted effect of over 70% in size
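Compound inhibition of the preformed complex between 50 nM HP1-beta and 50 nM biotinylated H3K9me3 peptide was read by AlphaScreen. Buffer was PBS pH 7.4 with 0.01% Tween-20. Incubations ran 30 min at room temperature, with 10 ug/mL donor/acceptor beads.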
Active calls of the source: *; ? = inconclusive; nt = no result given; [ ] = remark or other dose. This is a sample that favours compounds with a hit; in the whole collection about 8.7% have one here. Calls come from the whole dose curve; as a rule, active = well fitted curve in the direction sought with a large enough effect; inconclusive = small, poorly fitted or top-dose-only effect, or another doubt; inactive = no such curve, though single readings can be large; an effect the other way counts as inactive or inconclusive. Potency is the fitted concentration of half-maximal effect.

SMILES	Sfp PPTase inh	JMJD2A Tudor inh	G9a inh	BAZ2B inh	12-LOX inh	HP1b chromo inh
Cc1ccc(S(=O)(=O)Nc2nc(C)c(C(=O)NNS(=O)(=O)c3ccccc3)s2)cc1	6%	-13%	50µM*	-34%	?	27%
Cn1ccnc1CN1C(=O)CO[C@H]2CN(C(=O)c3cccnc3)C[C@H]21	nt	nt	nt	nt	45%[176 µM]	nt
COc1ccc(-c2nn(-c3ccccc3)cc2/C=N/O)cc1OC	13%	-15%	-28%	-23%	12%	55%
Cc1ccc(CNC(=O)C2(c3ccc(NC(=O)C4CC4)cc3)CCC2)cc1	nt	nt	nt	nt	41%	nt
Cc1c([N+](=O)[O-])cc(C(=O)Oc2cccc(C(=S)N3CCOCC3)c2)cc1[N+](=O)[O-]	10%	-31%	16µM*	?	-10%	13%
Cc1nc(NC(=S)Nc2ccccc2)sc1C	-17%	-22%	-39%	-27%	?	5%
OCc1cn(-c2ccccc2)nc1-c1cc2ccccc2o1	56µM*	2%	nt	1%	2%	34%
COc1cc2c(cc1N)-c1ccc(N)cc1C2	nt	14µM*	nt	nt	?	?
S=C(NCc1ccccn1)Nc1cccc(Cl)c1	6%	?	17%[0.501 µM]	-3%	?	12%
CCN1CCN(c2cc(C)c3cc(NC(=S)NCCCN4CCc5ccccc5C4)ccc3n2)CC1	4%	?	32µM*	?	0%	-12%
COc1ccc(/C=N/N=C2\SCC(=O)N2c2c(C)n(C)n(-c3ccccc3)c2=O)cc1OC	9%	-9%	8.9µM*	?	2%	28%
O=C(Cc1ccc(F)cc1)Nc1ccc(S(=O)(=O)N2CCCC2)cc1	nt	-4%	50µM*	7%	-14%	17%
CCCNC(=O)COC(=O)/C=C/c1cccc2cccnc12	nt	nt	nt	nt	-10%	nt
COc1ccc2cc(CN(CC3COCCO3)S(=O)(=O)c3ccccc3)c(=O)[nH]c2c1 (stereo unspecified)	14%	-5%	14%[59 µM]	9%	-27%	35%
COc1ccc(CN(C)C(=O)c2n[nH]c(=O)c3ccccc23)cc1F	nt	nt	nt	nt	7%	nt
CSc1ccccc1NC(=O)C(C)N(C)CC(=O)N1CCN(Cc2ccccc2)CC1 (stereo unspecified)	nt	10µM*	nt	nt	?	?
COc1ccc(Cl)cc1-n1ccc2c(cnc3nc(C(F)(F)F)nn32)c1=O	nt	nt	nt	nt	15%	nt
NNS(=O)(=O)c1ccc2c(c1)Cc1cc(S(=O)(=O)NN)ccc1-2	-19%	-13%	7.9µM*	-7%	?	11%
CC(C)OCCCNC(=O)c1cc2cn(C(C)C)cc2s1	nt	nt	nt	nt	32%	nt
COCC1CN(C2CCC2)CC12CCN(C(=O)CCC1CCCC1)CC2 (stereo unspecified)	nt	nt	nt	nt	8%	nt
C=C(C)CNC(=S)N/N=C1\CCCCc2ccccc21	2%	?	?	?	35µM*	?
O=C1CCCN1CCCNCC(=O)N1c2ccccc2Sc2ccccc21	?	10µM*	?	22µM*	-52%	?
Oc1ccccc1CN1CCOC[C@H]1c1ncc(-c2cccc(Cl)c2)[nH]1	nt	nt	nt	nt	30%[176 µM]	nt
CN(C)C(=O)c1ccc(-c2nc(-n3ccnc3)c3ccccc3n2)cc1	-29%	nt	-4%[0.501 µM]	nt	?	nt
